Where “and” joins values, the source holds several entries; their conditions need not be identical. Identical values can stand only once. Inconclusive results are not listed. Calls of active or inactive are those of the source. Calls come from the whole dose curve; as a rule, active = well fitted curve in either direction with a large enough effect; inconclusive = small, poorly fitted or top-dose-only effect; inactive = flat fitted curve, though single readings scatter.
target: Neuropeptide S receptor (Homo sapiens) (UniProt Q6W5P4); test: Confirmation Concentration-Response Assay for Antagonists of the Neuropeptide S Receptor: Robust Characterization of cAMP Signal Transduction; settings: CHO-NPSR cells, NPS-stimulated cAMP TR-FRET; series mostly up to 50.7 µM
Description: NIH Chemical Genomics Center [NCGC] NIH Molecular Libraries Probe Production centers Network [MLPCN] MLPCN Grant: X01-DA026210-01 Assay Submitter (PI): Heilig, Markus Alexander NCGC Assay Overview: Neuropeptide S receptor (NPSR), previously known as GPR154, is a recently de-orphanized G protein coupled receptor. Its endogenous ligand is the 20 amino acids peptide Neuropeptide S (NPS). […] NPS and its receptor are found in various tissues. Specifically they are highly expressed in brain areas that have been implicated in modulation of arousal, stress and anxiety. Central administration of NPS in mice produces an unusual profile of activity by inducing wakefulness and arousal, while at the same time suppressing anxiety. Therefore, NPSR may represent a novel drug target for the treatment of sleep and anxiety disorders. To identify NPSR antagonists, we developed a cell-based cAMP assay. NPS can stimulate the production of cAMP in Chinese hamster ovary cells stably expressing NPS receptor. This change in intracellular cAMP level can be detected by a homogeneous LANCE cAMP assay based on the TR-FRET (time resolved fluorescence resonance energy transfer) between a europium-labeled cAMP tracer complex and a cAMP-specific antibody labeled with Alexa Fluor 647. The europium-labeled cAMP tracer complex is formed by the tight interaction between Biotin-cAMP (b-cAMP) and streptavidin labeled with Europium-W8044 chelate (Eu-SA). Light pulse at 320 nm excites the europium of the cAMP tracer and the energy emitted is transferred to the Alexa molecule bound to the cAMP antibody, generating a TR-FRET signal at 665 nm. Residual energy from the europium will produce a light at 620 nm. The native unlabeled cAMP from cell lysates competes with the europium-cAMP tracer for antibody binding and reversely reduces the emission signal of Alexa by interrupting FRET between the two labeled molecules. Both emission signals from the FRET donor (620 nm) and the acceptor (665 nm) can be detected by a plate reader in the TRF mode. Expression of result in fluorescence ratio (665 nm/620 nm) helps to normalize differences due to cell density and reagent dispensing. This assay was successfully optimized to a 1536-well plate format. Select compounds from the primary screen (AID 1461) were chosen for confirmation based on potency, efficacy, SAR, and activity across other assays in PubChem and at NCGC. Other compounds are analogs of active compounds from the primary screen. This particular assay uses a high density of sampling across concentration-response space to establish more confidence estimates of potency.
NCGC Assay Protocol Summary: A Chinese hamster ovary (CHO) cell line stably expressing the NPS receptor (CHO-NPSR) was obtained from Dr. Heilig lab at NIAAA and maintained in F-12 Kaighn's media (Invitrogen, Carlsbad, CA, 21127) supplemented with 10 % FBS, 100 units/ml penicillin, 100 ug/ml streptomycin and 250 ug/ml geneticin at 37C, 5% CO2 in a humidified atmosphere. Before the assay, aliquots of cells were frozen and stored at -135C. The assay was performed in 1536-well format. Data are reported for both the ratio of the two emission wavelengths, and also for the component 'donor' channel, Em2=620. […] IC50 values were determined from concentration-response data modeled with the standard Hill equation. NPS 1536-well assay protocol: (1) Fresh or frozen CHO-NPSR cells were suspended in F-12 Kaighn's media supplemented with 10 % FBS, 100 units/ml penicillin and 100 ug/ml streptomycin. Cells were plated at 4 ul/well (1200 cells) to white, tissue culture treated 1536-well plates, and then cultured at 37C, 5 % CO2 for 16 to 30 hours. (2) Add 23 nl/well of compound in DMSO solution. The final titration for each compound was between 0.6 nM and 46 uM. […]

Chain of Neuropeptide S receptor (Homo sapiens) (Q6W5P4 whole entry, looked up): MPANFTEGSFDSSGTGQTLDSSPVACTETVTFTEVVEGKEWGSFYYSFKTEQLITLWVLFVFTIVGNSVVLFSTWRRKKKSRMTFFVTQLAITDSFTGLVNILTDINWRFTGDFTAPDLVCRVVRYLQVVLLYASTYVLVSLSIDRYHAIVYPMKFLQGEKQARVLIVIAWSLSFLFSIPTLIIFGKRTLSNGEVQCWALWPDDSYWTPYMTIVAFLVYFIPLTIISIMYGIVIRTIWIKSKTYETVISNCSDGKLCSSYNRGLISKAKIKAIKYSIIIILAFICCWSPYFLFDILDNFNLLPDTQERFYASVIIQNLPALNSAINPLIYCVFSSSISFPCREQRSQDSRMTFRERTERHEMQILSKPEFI

| Compound | Potency |
| --- | --- |
| COc1ccc(C2c3c(nc(CCc4ccccc4)[nH]c3=O)Oc3ccc4ccccc4c32)cc1OC (stereo not given) | inactive |
| COc1cccc(C2c3c(ncn(-c4ccc(Br)cc4)c3=N)Oc3ccc4ccccc4c32)c1 (stereo not given) | 12.2 µM (active) |
| N=c1c2c(ncn1-c1ccccc1)Oc1ccc3ccccc3c1C2c1ccc2c(c1)OCCO2 (stereo not given) | 2.18 µM (active) |
| COc1ccc(C2c3c(nc(CCCc4ccccc4)[nH]c3=O)Oc3ccc4ccccc4c32)cc1OC (stereo not given) | inactive |
| COc1cccc(C2c3c(ncn(-c4cccc(Br)c4)c3=N)Oc3ccc4ccccc4c32)c1 (stereo not given) | 12.2 µM (active) |
| Cc1nc2ccccn2c1C(O)(c1ccccc1)c1ccccc1 | inactive |
| COc1ccc(C2C3=C(N=CN(CCN4CCOCC4)C3N)Oc3ccccc32)cc1OC (stereo not given) | inactive |
| COc1cccc(C2c3c(ncn(-c4ccccc4C(C)(C)C)c3=N)Oc3ccc4ccccc4c32)c1 (stereo not given) | 12.2 µM (active) |
| COc1cccc(C2c3c(ncn(-c4ccc(F)cc4)c3=N)Oc3ccc4ccccc4c32)c1 (stereo not given) | 12.2 µM (active) |
| COc1cccc(C2c3c(ncn(-c4ccccc4-c4ccccc4)c3=N)Oc3ccc4ccccc4c32)c1 (stereo not given) | 15.4 µM (active) |
| COc1cccc(C2c3c(ncn(-c4cccc(Cl)c4)c3=N)Oc3ccc4ccccc4c32)c1 (stereo not given) | 8.67 µM (active) |
| COc1cccc(C2c3c(ncn(-c4ccc(C)cc4)c3=N)Oc3ccc4ccccc4c32)c1 (stereo not given) | 8.67 µM (active) |
| COc1cccc(C2c3c(ncn(-c4ccccc4SC)c3=N)Oc3ccc4ccccc4c32)c1 (stereo not given) | 4.87 µM (active) |
| N=c1c2c(ccn1-c1ccccc1)Oc1ccc3ccccc3c1C2c1ccccc1 (stereo not given) | 1.09 µM (active) |
| O=C(CCc1ccccc1)Nc1ncnc2c1C(c1ccccc1)c1c(ccc3ccccc13)O2 (stereo not given) | 4.34 µM (active) |
| COc1cccc(C2c3c(ncn(-c4cccc(F)c4)c3=N)Oc3ccc4ccccc4c32)c1 (stereo not given) | 3.87 µM (active) |
| O=C(NCc1ccccc1)Nc1ncnc2c1C(c1ccccc1)c1c(ccc3ccccc13)O2 (stereo not given) | 30.7 µM (active) |
| N=c1c2c(ccn1Cc1ccccc1)Oc1ccc3ccccc3c1C2c1ccccc1 (stereo not given) | 2.18 µM (active) |
| CCOC(=O)CC(=O)Nc1ncnc2c1C(c1ccccc1)c1c(ccc3ccccc13)O2 (stereo not given) | 3.07 µM (active) |
| COc1ccc(C2c3ccc4ccccc4c3Oc3ncn(CCN4CCOCC4)c(=N)c32)cc1OC (stereo not given) | 30.7 µM (active) |

| Compound | Potency |
| --- | --- |
| COc1cccc(C2c3c(ncn(-c4ccc(NC(C)=O)cc4)c3=N)Oc3ccc4ccccc4c32)c1 (stereo not given) | 12.2 µM (active) |
| COc1ccccc1C1c2c(ncn(-c3ccccc3)c2=N)Oc2ccc3ccccc3c21 (stereo not given) | 4.34 µM (active) |
| COc1cccc(C2c3c(ncn(-c4cccnc4)c3=N)Oc3ccc4ccccc4c32)c1 (stereo not given) | 8.67 µM (active) |
| COc1ccc(C2c3c(ncn(CCCc4ccccc4)c3=N)Oc3ccc4ccccc4c32)cc1OC (stereo not given) | 27.4 µM (active) |
| O=C(Cc1ccccc1)Nc1ncnc2c1C(c1ccccc1)c1c(ccc3ccccc13)O2 (stereo not given) | 2.74 µM (active) |
| COc1ccc(C2c3c(N)nc(CCc4ccccc4)nc3Oc3ccc4ccccc4c32)cc1OC (stereo not given) | 24.4 µM (active) |
| COc1ccc(C2c3ccccc3Oc3ncn(CCN4CCOCC4)c(=N)c32)cc1OC (stereo not given) | 4.87 µM (active) |
| COc1cccc(C2c3c(ncn(Cc4cccs4)c3=N)Oc3ccc4ccccc4c32)c1 (stereo not given) | 12.2 µM (active) |
| COc1cccc(C2C(C#N)=C(NC(=O)CCc3ccccc3)Oc3ccc4ccccc4c32)c1 (stereo not given) | inactive |
| Nc1ncnc2c1C(c1ccccc1)c1c(ccc3ccccc13)O2 (stereo not given) | 6.88 µM (active) |
| COc1cccc(C2c3c(ncn(-c4ccccc4Cl)c3=N)Oc3ccc4ccccc4c32)c1 (stereo not given) | 8.67 µM (active) |
| COc1ccc2c(c1)Oc1ncn(CCN3CCOCC3)c(=N)c1C2c1ccc(OC)c(OC)c1 (stereo not given) | 13.7 µM (active) |
| N=c1c2c(ncn1-c1ccccc1)Oc1ccc3ccccc3c1C2c1ccc2c(c1)OCO2 (stereo not given) | 3.07 µM (active) |
| COc1ccc(C2c3c(nc(Cc4ccccc4)[nH]c3=O)Oc3ccc4ccccc4c32)cc1OC (stereo not given) | inactive |
| COc1ccc(C2c3c(n(CCCc4ccccc4)cnc3=N)Oc3ccc4ccccc4c32)cc1OC (stereo not given) | 24.4 µM (active) |
| COc1ccc(C2c3c(ncn(Cc4ccccc4)c3=N)Oc3ccc4ccccc4c32)cc1OC (stereo not given) | 13.7 µM (active) |
| COc1cccc(C2c3c(ncn(-c4ccc5c(c4)OCO5)c3=N)Oc3ccc4ccccc4c32)c1 (stereo not given) | 4.34 µM (active) |
| CCC(C)(CCN1CCOCC1)N(Cc1cc2ccccc2n(C)c1=O)C(=O)C1CCCCC1 (stereo not given) | 0.0546 µM (active) |
| S=P(c1ccccc1)(c1ccccc1)c1nc(CCCc2ccccc2)n2ccccc12 | inactive |
| COc1cccc(C2c3c(ncn(-c4ccccc4)c3=N)Oc3ccc4ccccc4c32)c1 (stereo not given) | 8.67 µM (active) and 1.54 µM (active) |

Source: PubChem BioAssay AID434936 (National Center for Advancing Translational Sciences (NCATS), 2010)
